Shown are actives, neighbours in structure and some others; about 2.1% of the full set was active somewhere.
Abeta rescue – A-beta toxicity reversal in yeast | yeast expressing A-beta42, growth rescue, OD600, 48 h; response scale: 0% DMSO, 100% iron-clioquinol control | Potency, µM (highest dose often 46.1 µM), usual class: activators | 410,000 compounds, 0.063% hits | AID 1347071; also: nearly all actives have a fitted effect of over 55% in size
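Yeast A-beta toxicity model in growth medium with pinned compounds, 48 h at 30 C; growth read as absorbance at 600 nm. Normalized to FeCl3/clioquinol equimolar mix (positive) and DMSO (negative).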
TDP43 rescue – rescues yeast growth from TDP-43 toxicity. TDP-43 expressing yeast growth rescue, BacTiter-Glo, 24 h. Potency, µM (series often up to 46.1 µM), without a hit: at the highest dose growth rescue (activation), hits mostly activators. 410,000 compounds, 1.8% hits; also: % of control where 0% means no effect; nearly all actives have a fitted effect of over 50% in size
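Cell-based yeast growth screen: TDP-43 expression induced in galactose, inoculum OD600=0.02 after raffinose pregrowth to mid-log. Read-out BacTiter-Glo luminescence at 24 hr, 30 deg C; inhibition of toxicity seen as signal increase.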
FUS suppressor – suppressors of FUS proteinopathy in yeast; 390,000 compounds, 0.24% hits; S. cerevisiae FUS-expressing, growth rescue, OD600, 24 h; Potency, µM (doses to about 76.6 µM), actives largely listed as activators;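 also: plate controls were DMSO vehicle for no effect and reference control for full effect; nearly all actives have a fitted effect of over 55% in size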
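S. cerevisiae expressing FUS from galactose induction served as the toxicity model. Growth after 24hr at 30C, read as absorbance at 600 nm, indicates suppression of toxicity; compounds dosed at several concentrations.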
TSG101-PTAP inh – blocks PTAP/TSG101 interaction to inhibit HIV-1 budding; Potency, µM (series often up to 115 µM), for inactives: at the top dose activity change, negative = inhibition, usual class: inhibitors; AID 493005; 340,000 tested, under 10 active; Fluorescence polarization, FITC-PTAP peptide / Tsg101 binding; active = well fitted inhibition curve with a large enough effect in the main read-out, with a control signal flat, not every such curve was filed as active; inconclusive = small, poorly fitted or top-dose-only effect, or effect the other way, or a change in a side signal; inactive = no such curve, though single readings can be large or run the other way; also: % of control where 0% means no effect
Target sequence (Q99816 whole entry, looked up): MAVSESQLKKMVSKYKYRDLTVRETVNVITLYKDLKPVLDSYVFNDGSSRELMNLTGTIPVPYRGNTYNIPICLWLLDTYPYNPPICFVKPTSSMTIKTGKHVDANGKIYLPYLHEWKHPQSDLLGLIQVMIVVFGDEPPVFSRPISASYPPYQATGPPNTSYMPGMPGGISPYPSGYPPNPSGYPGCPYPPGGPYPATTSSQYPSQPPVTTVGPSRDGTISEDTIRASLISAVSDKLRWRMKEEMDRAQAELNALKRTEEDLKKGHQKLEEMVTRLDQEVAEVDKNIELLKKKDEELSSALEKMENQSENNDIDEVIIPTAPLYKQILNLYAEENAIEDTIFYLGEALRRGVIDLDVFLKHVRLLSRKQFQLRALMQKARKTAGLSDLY
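FP read-out: FITC-PTAP peptide, 50 nM final, binding Tsg101 binding domain, 10 uM final; 20 min, r.t.; 10 mM HEPES pH 7.5, 0.15 M NaCl, 0.01% Tween 20, 3 mM EDTA, 0.1 mM TCEP.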
aSyn rescue – alpha-synuclein toxicity inhibition in yeast | Yeast expressing alpha-synuclein, growth rescue, BacTiter-Glo, 24 h | Potency, µM (titrated, usually from 46.1 µM), without a hit: at the highest dose growth rescue (activation), actives largely listed as activators | 370,000 compounds, 0.14% hits; also: % of control where 0% means no effect; nearly all actives have a fitted effect of over 65% in size
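Readout is rescue of growth in alpha-synuclein-expressing yeast, so inhibitors of toxicity appear as activators. Growth after 24 hr at 30 deg C in galactose medium is quantified by luminescence.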
* marks the source's active call; other numbers are inactive results; [ ] = dose if it differs, or a comment. Unless noted, calls follow the shape of the dose curve; as a rule, active = well fitted curve in the direction sought with a large enough effect; inconclusive = small, poorly fitted or top-dose-only effect, or another doubt; inactive = no such curve, though single readings can be large; an effect the other way counts as inactive or inconclusive. Potency is read from the fitted curve at half-maximal effect.

Fc1ccc(C(NCCc2ccc(Cl)cc2)c2nnc(-c3ccccc3Cl)o2)cc1 (centres undefined) was read as Abeta rescue inactive, TDP43 rescue 31.6µM* and FUS suppressor inactive.
Cc1ccc(-c2c(C(=O)N(C)Cc3ccccc3)oc(=O)c3ccccc23)cc1 was read as Abeta rescue inactive, TDP43 rescue 12.6µM*, FUS suppressor inconclusive, TSG101-PTAP inh -0.1% and aSyn rescue 0.3%.
`OC(c1ccc(F)c(F)c1)c1nc(-c2ccc(Cl)cc2)cs1` (centres undefined) gave Abeta rescue inactive, TDP43 rescue inconclusive, FUS suppressor inactive and aSyn rescue inconclusive.
Screening COc1ccc(-c2sc3ccc(N4CCOCC4)cc3c2C#CCO)cc1 returned Abeta rescue inactive, TDP43 rescue 14.1µM*, FUS suppressor inactive, TSG101-PTAP inh -4.2% and aSyn rescue -9.5%.
`CCC(=O)Nc1ccc(SC#N)cc1C` gave Abeta rescue inactive, TDP43 rescue 11.2µM*, FUS suppressor inactive, TSG101-PTAP inh -5.5% and aSyn rescue 8.0%.
`Cc1ccc(OCC(=O)NNC(=S)NC(=O)C(C)(C)C)c(Br)c1` gave Abeta rescue inactive, TDP43 rescue 5.01µM*, FUS suppressor inactive, TSG101-PTAP inh -8.0% and aSyn rescue 23.9%.
`COC(=O)c1cc(NC(=O)NC2CCCCN(Cc3ccc(Cl)cc3)C2=O)cc(C(=O)OC)c1` (centres undefined) gave FUS suppressor inactive.
Screening CCOc1ccccc1C(=O)Nc1ccccc1O returned Abeta rescue inactive, TDP43 rescue 14.1µM*, FUS suppressor inactive, TSG101-PTAP inh -0.9% and aSyn rescue -12.1%.
Screening N#Cc1ccc(S(=O)(=O)N2CCC(C(=O)N3CCN(Cc4ccc5c(c4)OCO5)CC3)CC2)cc1 returned Abeta rescue inactive, TDP43 rescue -13.6%, FUS suppressor inactive, TSG101-PTAP inh -5.0% and aSyn rescue -1.8%[1.84 µM].
COc1ccccc1C(=O)NNC(=S)NC(=O)c1cc(OC)c(OC)c(OC)c1 was read as Abeta rescue 6.31µM*, TDP43 rescue 10µM*, FUS suppressor inactive, TSG101-PTAP inh -2.0% and aSyn rescue inconclusive.
For CN(C)c1nc(-c2ccccn2)nnc1-c1ccccc1 the results were Abeta rescue inactive, TDP43 rescue 26.0%, FUS suppressor inactive, TSG101-PTAP inh -4.2% and aSyn rescue inconclusive.
Screening Cc1nn2c3ccccc3nc2c2ccccc12 returned Abeta rescue inactive, TDP43 rescue 39.8µM*, FUS suppressor inactive, TSG101-PTAP inh -5.1% and aSyn rescue 27.0%.
`CCc1ccc(C(=O)NC2=NC(c3ccccc3F)CC(=O)N2)cc1` (centres undefined) gave Abeta rescue inactive, TDP43 rescue 19.5% and FUS suppressor inactive.
O=C(c1ccc(CS(=O)c2ccccc2Cl)o1)N1CCN(c2cccc(Cl)c2)CC1 (centres undefined) was read as Abeta rescue inactive, TDP43 rescue inconclusive and FUS suppressor inconclusive.
For Cc1ccc(NC(=O)c2cc(S(=O)(=O)N3CCC4(CC3)OCCO4)ccc2F)cc1Cl the results were Abeta rescue inactive, TDP43 rescue -3.6% and FUS suppressor inactive.
`CCn1c(SCc2nc(-c3ccccc3)no2)nnc1-c1cccs1` gave Abeta rescue inactive, TDP43 rescue 12.6µM*, FUS suppressor inactive, TSG101-PTAP inh -1.5% and aSyn rescue 6.2%.
Fc1ccc(-c2nc(-c3c[nH]c4ccccc34)cs2)cc1 was read as aSyn rescue -24.5%.
`CCC(C)Sc1ccc(-c2nc3ccc(C)cn3c2NCc2ccccc2)cc1OC` (centres undefined) gave Abeta rescue inactive, TDP43 rescue -45.5%, FUS suppressor inconclusive, TSG101-PTAP inh inconclusive and aSyn rescue -54.8%.
For CC(C)N(C)c1ncnc2c1ncn2[C@H]1CN(Cc2cccs2)C[C@@H](CO)O1 the results were Abeta rescue inactive, TDP43 rescue 7.7%, FUS suppressor inactive and aSyn rescue -1.6%.
COc1ccccc1CC(=O)N1CCN(c2ccccc2)CC1 was read as Abeta rescue inactive, TDP43 rescue 9.9%, FUS suppressor inactive, TSG101-PTAP inh -7.7% and aSyn rescue 1.2%.
`Cc1cc(N2CCC(C)CC2)nc2ccc(NC(=O)CCC(=O)N3CCN(c4ccccc4F)CC3)cc12` gave Abeta rescue inactive, TDP43 rescue 5.1% and FUS suppressor inactive.
For COc1ccc(/C=N/N2CCOCC2)cc1COc1ccc(Cl)cc1 the results were Abeta rescue inactive, TDP43 rescue 15.8µM*, TSG101-PTAP inh 0.0% and aSyn rescue 2.8%.
`Cc1nn(-c2cccc(C(F)(F)F)c2)c(Cl)c1/C=N/Nc1cccc(C(=O)O)c1` gave Abeta rescue inactive, TDP43 rescue inconclusive, FUS suppressor inactive, TSG101-PTAP inh -2.9% and aSyn rescue -14.2%.
For CCOc1ccc(C(=O)Nc2ccccc2CC)cc1[N+](=O)[O-] the results were Abeta rescue inconclusive, TDP43 rescue 28.2µM*, FUS suppressor inactive, TSG101-PTAP inh 0.9% and aSyn rescue -1.7%.
Screening Cc1ccc(/C=C/C(=O)O)cc1S(=O)(=O)N1CCCc2ccccc21 returned Abeta rescue inactive, TDP43 rescue inconclusive, FUS suppressor inactive, TSG101-PTAP inh -6.4% and aSyn rescue -0.7%.
C(=N\NC1=Nc2cccc3cccc1c23)/c1ccccn1 was read as Abeta rescue inconclusive, TDP43 rescue 20µM*, FUS suppressor inactive, TSG101-PTAP inh 5.9% and aSyn rescue 0.4%.
Screening O=c1cc(-c2ccc(C3CCCCC3)cc2)[nH][nH]1 returned Abeta rescue inactive, TDP43 rescue 17.8µM*, FUS suppressor inactive, TSG101-PTAP inh -6.4% and aSyn rescue 10.3%.
CC(=O)C1=CCC(c2ccccc2Cl)N(S(=O)(=O)c2ccc(C)cc2)C1 (centres undefined) was read as Abeta rescue inactive, TDP43 rescue 20µM*, FUS suppressor inconclusive and aSyn rescue 1.8%.
`O=c1ccc(-c2ccccc2)nn1Cc1ccccc1` gave Abeta rescue inactive, TDP43 rescue 22.4µM*, FUS suppressor inactive, TSG101-PTAP inh -6.1% and aSyn rescue -1.1%.

Bioassay records from PubChem.
